Measurements reported in PubChem BioAssay (EPA / NIEHS).
Inconclusive results are not listed. Calls of active or inactive are those of the source. Rule for the calls, unless noted: active = hit-call score of the fitted dose curve at least 0.9, where 1 is the maximum; inactive = score below 0.9.

Assays:
THRB (gene 7068) = THRB (gene 7068) (UniProt P10828); assay: TOX21_TRB_COA_Antagonist_Followup_ratio: Tox21 Thyroid Hormone Receptor beta Antagonism through Coactivator Recruitment Follow-Up Assay, Ratio (AID 2283967; active = hit-call score of the fitted dose curve at least 0.9, where 1 is the maximum)
Sequence of THRB (gene 7068) (P10828 whole entry, looked up, the tested form may be a part): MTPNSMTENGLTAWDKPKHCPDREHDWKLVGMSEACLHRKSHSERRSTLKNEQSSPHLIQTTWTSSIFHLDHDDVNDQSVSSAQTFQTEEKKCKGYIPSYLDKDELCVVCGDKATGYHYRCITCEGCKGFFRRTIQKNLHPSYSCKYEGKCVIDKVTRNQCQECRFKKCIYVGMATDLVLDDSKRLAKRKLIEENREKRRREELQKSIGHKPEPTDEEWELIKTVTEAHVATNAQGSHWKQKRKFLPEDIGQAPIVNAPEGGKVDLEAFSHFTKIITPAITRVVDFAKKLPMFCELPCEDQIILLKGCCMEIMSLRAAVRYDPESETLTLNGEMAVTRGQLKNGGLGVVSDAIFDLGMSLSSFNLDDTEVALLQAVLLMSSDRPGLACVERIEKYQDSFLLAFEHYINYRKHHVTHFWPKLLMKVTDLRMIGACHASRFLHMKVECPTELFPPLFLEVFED
Summary of the method: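 Cell-free TR-FRET: GST-TRb LBD (5.0 nM) with fluorescein-SRC-2 peptide (200 nM) and Tb anti-GST antibody (2 nM), 0.10% BSA. 520:495 nm emission ratio normalized to DMSO (0%) and T3 (100%).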

[1] = TOX21_TR_RXR_BLA_Antagonist_Followup_viability: Viability Assessment in the Tox21 Thyroid Hormone Receptor beta Retinoid X Receptor alpha (RXRa) Antagonism Beta-lactamase (BLA) Follow-Up Assay (AID 2283979; active = hit-call score of the fitted dose curve at least 0.9, where 1 is the maximum)
Summary of the method: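 RXRa-bla HEK293T cells (2,500/well, phenol red-free DMEM, 2% charcoal-stripped FBS) were attached 5 h, then exposed to compounds at 11 concentrations in triplicate for 16 h at 37C. Viability measured by CellTiter-Glo ATP luminescence, bidirectional fitting versus DMSO.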

[2] = biological target: Retinoic acid receptor RXR-alpha (Homo sapiens) (UniProt P19793); assay: TOX21_TR_RXR_BLA_Antagonist_Followup_ratio: Tox21 Thyroid Hormone Receptor beta Retinoid X Receptor alpha (RXRa) Antagonism Beta-lactamase (BLA) Follow-Up Assay, Ratio (AID 2283972; active = hit-call score of the fitted dose curve at least 0.9, where 1 is the maximum)
Sequence of Retinoic acid receptor RXR-alpha (Homo sapiens) (P19793 whole entry, looked up, the tested form may be a part): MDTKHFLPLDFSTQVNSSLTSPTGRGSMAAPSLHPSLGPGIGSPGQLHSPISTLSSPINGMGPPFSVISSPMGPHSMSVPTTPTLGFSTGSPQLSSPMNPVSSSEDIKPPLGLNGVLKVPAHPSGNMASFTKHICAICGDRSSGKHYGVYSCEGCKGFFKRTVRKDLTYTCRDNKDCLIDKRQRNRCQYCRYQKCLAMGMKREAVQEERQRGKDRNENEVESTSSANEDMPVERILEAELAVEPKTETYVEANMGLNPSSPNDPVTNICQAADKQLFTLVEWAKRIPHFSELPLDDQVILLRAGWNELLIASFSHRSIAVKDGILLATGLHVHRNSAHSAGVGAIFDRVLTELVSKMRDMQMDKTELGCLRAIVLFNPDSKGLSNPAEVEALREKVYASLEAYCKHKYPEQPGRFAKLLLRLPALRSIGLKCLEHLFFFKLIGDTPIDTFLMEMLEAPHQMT
From the text: GeneBLAzer RXRa-UAS-bla HEK293T assay (RXRa-bla) (ThermoFisherScientific Catalog No. K1697) was run in qHTS 1536 well format as a secondary assay for specificity of response in the TOX21_TR_GH3_LUC_Agonist assay.TOX21_TR_RXR_BLA_Antagonist_Followup_ratio is an assay readout measuring reporter gene via receptor activity and designed using inducible reporter (beta lactamase induction) detected with GAL4 b-lactamase reporter gene. The signal is derived from the ratio of cleaved (ch2) to uncleaved (ch1) reporter gene substrate used as the measure of target activity.Data from the assay component TOX21_TR_RXR_BLA_Antagonist_Followup_ratio was analyzed into 1 assay endpoint. This assay endpoint, TOX21_TR_RXR_BLA_Antagonist_Followup_ratio, was analyzed in the positive analysis fitting direction relative to DMSO as the negative control and baseline of activity. Using a type of inducible reporter, loss-of-signal activity can be used to understand changes in the reporter gene as they relate to the gene RXRA. Furthermore, this assay endpoint can be referred to as a primary readout, because this assay has produced multiple assay endpoints and this ratio serves a reporter gene function to understand target activity. To generalize the intended target to other relatable targets, this assay endpoint is annotated to the nuclear receptor intended target family, where subfamily is non-steroidal. […]

[3] = CCTE_Harrill_HTTr_Viability_DMEM_6hr: (Pilot) CCTE's 6-hour Cell Viability Assessment for the High-Throughput Transcriptomics (HTTr) Platform, in MCF-7 cells cultured in DMEM + 10% fetal bovine serum, Harrill Lab (AID 2283973)
Summary of the method: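 MCF-7 cells in DMEM + 10% FBS, eight-point dilution series, 6 h exposure. Membrane integrity by propidium iodide exclusion with high-content imaging; bidirectional fit versus DMSO.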

[4] = CCTE_Harrill_HTTr_Viability_DMEM_12hr: (Pilot) CCTE's 12-hour Cell Viability Assessment for the High-Throughput Transcriptomics (HTTr) Platform, in MCF-7 cells cultured in DMEM + 10% fetal bovine serum, Harrill Lab (AID 2283974)
From the text: This is a cell-based assay that evaluates cell viability using high content imaging to evaluate membrane integrity using propidium iodide dye exclusion in a 384 well format.One of seven assay components measured from the CCTE_Harrill_HTTr_Viability assay. This was part of a pilot experiment. This is a cell-based assay that evaluates cell viability in MCF-7 cells cultured in DMEM + 10% fetal bovine serum. High content imaging is used to evaluate membrane integrity using propidium iodide dye exclusion. Measurements are taken at 12 hours after chemical dosing in 384-well format.The assay component endpoint CCTE_Harrill_HTTr_Viability_DMEM_12hr was analyzed with bidirectional fitting relation to DMSO as the negative control and baseline of activity. Using a type of viability reporter to understand changes in cytotoxicity, gain-of-signal activity can be used to evaluate membrane integrity using propidium iodide dye exclusion. To generalize the intended target to other relatable targets, this assay endpoint is annotated to cell cycle, where the subfamily is cytotoxicity.
(§1) Chemicals were tested in MCF7 cells in an eight point dilution series with a twelve hour exposure duration.

[5] = CCTE_Harrill_HTTr_Viability_DMEM_24hr: (Pilot) CCTE's 24-hour Cell Viability Assessment for the High-Throughput Transcriptomics (HTTr) Platform, in MCF-7 cells cultured in DMEM + 10% fetal bovine serum, Harrill Lab (AID 2283975)
Summary of the method: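 MCF-7 cells in DMEM with 10% FBS exposed for 24 hours to an eight-point dilution series. Membrane integrity by propidium iodide exclusion with high content imaging; bidirectional fit against DMSO.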

[6] = CCTE_Harrill_HTTr_Viability_PRF_DMEM_6hr: (Pilot) CCTE's 6-hour Cell Viability Assessment for the High-Throughput Transcriptomics (HTTr) Platform, in MCF-7 cells cultured phenol red-free DMEM + 10% charcoal-stripped fetal bovine serum, Harrill Lab (AID 2283976)
Summary of the method: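 MCF-7 cells in phenol red-free DMEM with 10% charcoal-stripped FBS exposed 6 hours to an eight-point dilution series. Propidium iodide exclusion imaged; curves fitted bidirectionally against DMSO.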

[7] = CCTE_Harrill_HTTr_Viability_PRF_DMEM_12hr: (Pilot) CCTE's 12-hour Cell Viability Assessment for the High-Throughput Transcriptomics (HTTr) Platform, in MCF-7 cells cultured in phenol red-free DMEM + 10% charcoal-stripped fetal bovine serum, Harrill Lab (AID 2283977)
From the text: This is a cell-based assay that evaluates cell viability using high content imaging to evaluate membrane integrity using propidium iodide dye exclusion in a 384 well format.One of seven assay components measured from the CCTE_Harrill_HTTr_Viability assay. This was part of a pilot experiment. This is a cell-based assay that evaluates cell viability in MCF-7 cells cultured in phenol red-free DMEM + 10% charcoal-stripped fetal bovine serum. High content imaging is used to evaluate membrane integrity using propidium iodide dye exclusion. Measurements are taken at 12 hours after chemical dosing in 384-well format.The assay component endpoint CCTE_Harrill_HTTr_Viability_PRF_DMEM_12hr was analyzed with bidirectional fitting relation to DMSO as the negative control and baseline of activity. Using a type of viability reporter to understand changes in cytotoxicity, gain-of-signal activity can be used to evaluate membrane integrity using propidium iodide dye exclusion. To generalize the intended target to other relatable targets, this assay endpoint is annotated to cell cycle, where the subfamily is cytotoxicity.
as §1

[8] = biological target: Retinoic acid receptor RXR-alpha (Homo sapiens) (UniProt P19793); assay: TOX21_TR_RXR_BLA_Agonist_Followup_ratio: Tox21 Thyroid Hormone Receptor beta Retinoid X Receptor alpha (RXRa) Agonism Beta-lactamase (BLA) Follow-Up Assay, Ratio (AID 2283968; active = hit-call score of the fitted dose curve at least 0.9, where 1 is the maximum)
Summary of the method: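 RXRa-UAS-bla HEK293T cells, 5 h attachment at 37C/5% CO2, then 11 concentrations in triplicate for 16 h; 9-cis retinoic acid positive control. FRET-B/GCCF4-AM substrate 2 h at room temperature; 460:530 nm ratio, fitted for gain versus DMSO.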

[9] = TOX21_TR_RXR_BLA_Agonist_Followup_viability: Viability Assessment in the Tox21 Thyroid Hormone Receptor beta Retinoid X Receptor alpha (RXRa) Agonism Beta-lactamase (BLA) Follow-Up Assay (AID 2283970; active = hit-call score of the fitted dose curve at least 0.9, where 1 is the maximum)
Summary of the method: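 RXRa-UAS-bla HEK293T cells, 2,500/well in phenol red-free DMEM with 2% charcoal-stripped FBS, dosed for 16 h at 37C. Viability measured by CellTiter-Glo ATP luminescence; fitted bidirectionally against DMSO baseline, loss of signal indicating cytotoxicity.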

Measured: outcome

C[C@]12CCC(=O)C=C1CC[C@@H]1[C@@H]2CC[C@@]2(C)[C@H]1CC[C@]2(C)O
inactive: THRB (gene 7068) | [1]

CO/C=C(/C(=O)OC)c1ccccc1COc1cccc(C(F)(F)F)n1
inactive: THRB (gene 7068) | [2] | [1]

CCC(C)(c1ccc(O)cc1)c1ccc(O)cc1
inactive: [3] | [4] | [5] | [6] | [7]

CC(C)(c1ccccc1)c1ccc(O)cc1
inactive: [3] | [4] | [5] | [6] | [7]

Cc1cc(O)ccc1Cl
inactive: [8] | [9]
